Only some compounds are listed: those with a hit (about 1.6% of all), similar ones and a draw of the others.
PABP polyA inh: PABP poly(A) RNA binding inhibitors, primary screen, biochemical, fluorescence polarization, uHTS | calls only at 35 µM | actives 1% (n = 290,000) | AID 2014, 2009 | Polyadenylate-binding protein 1 (Homo sapiens), P11940;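 note: calls also rest on retests at 20 µM and on dose response follow-up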
MLLE-PAM2 inh: inhibitors of PABP1 MLLE–PAM2 peptide binding, primary screen, biochemical, fluorescence polarization, FITC-PAM2, GST-MLLE | Polyadenylate-binding protein 1 (Homo sapiens), P11940 | inhibition, % at 20 µM | actives 0.36% (n = 360,000) | AID 588489, 2011; in the data active = inhibition above about 35%, passing the limit was not always enough;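 note: plate controls were DMSO wells with GST-MLLE for no effect and wells lacking GST-MLLE protein for full effect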
eIF4H FP inh: human eIF4H binding inhibitors, primary screen, translation initiation inhibitor project, biochemical, uHTS, fluorescence polarization; AID 2012, 2009; actives 0.94% (n = 290,000); inhibition, % at 35 µM; eIF4H fluorescence polarization binding assay; Eukaryotic translation initiation factor 4H (Homo sapiens), Q15056;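 note: calls also rest on retests at 20 µM and on dose response follow-up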
eIF4E 4G PPI: eIF4E–eIF4G protein interaction inhibitors, primary screen, biochemical, uHTS, TR-FRET, eIF4GI fragment. inhibition, % at 21.7 µM. TR-FRET eIF4E-eIF4GI(517-606) binding, 2 h. actives 0.37% (n = 220,000). AID 782, 2007;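 active = inhibition above about 30%, limit read from the data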;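 note: 0% = full FRET control wells and 100% = background wells lacking eIF4GI fragment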
PERK inh: block of dimerizer-induced PERK translation repression, primary screen, PERK inhibitor project, CHO PERK-DD cells, SEAP luminescence, HTS; CHO PERK-DD fusion, SEAP luminescence translation reporter; actives 0.17% (n = 220,000); inhibition, % at 5.6 µM; AID 1416, 2008; Eukaryotic translation initiation factor 2-alpha kinase 3 (Homo sapiens), Q9NZJ5;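 active = inhibition above the mean inhibition of all tested compounds plus 3 SD, set separately per screening campaign, cut at about 2.9% in these data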;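 note: PERK kinase domain activated by AP20187 dimerizer at 100 nM; 0% = DMSO with dimerizer and 100% = rapamycin at 8.4 µM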
An asterisk follows results filed as active; ! = not active in a repeat; [ ] = remark or other dose. Unless noted, the rule behind the calls is not given here.

Results for Cc1cc(N2CCCC2)ccc1C=C(C#N)C#N ?
PABP polyA inh: inactive; MLLE-PAM2 inh: 57; eIF4H FP inh: inconclusive; eIF4E 4G PPI: -3; PERK inh: 0

How did C=Cn1ccnc1P(=S)(c1ccccc1)c1nccn1C=C do in these assays?
PABP polyA inh: inactive; MLLE-PAM2 inh: 0; eIF4H FP inh: active; eIF4E 4G PPI: 3; PERK inh: 1

How did CCOC(=O)CNC(=O)N1Cc2cc(N3CCOCC3)ccc2-n2nncc2C1 do in these assays?
MLLE-PAM2 inh: -1

What do the screens show for `COc1ccc2nc(/N=C/c3c(O)n(-c4cccc(Cl)c4)c(=O)[nH]c3=O)sc2c1`?
PABP polyA inh: inconclusive; MLLE-PAM2 inh: -85; eIF4H FP inh: inconclusive; eIF4E 4G PPI: -2; PERK inh: 2.9*

How did CCOC(=O)CNC(=O)CSP(=S)(OCC)OCC do in these assays?
PABP polyA inh: inactive; MLLE-PAM2 inh: 29; eIF4H FP inh: 2; eIF4E 4G PPI: 0; PERK inh: 1

Results for COc1ccc(C(=O)NC(=S)N2C[C@H]3C[C@H](C2)c2cccc(=O)n2C3)cc1 ?
PABP polyA inh: inactive; MLLE-PAM2 inh: 31; eIF4H FP inh: 6

What do the screens show for `COc1ccc(N2C(=O)CC(=O)NC2=O)cc1`?
PABP polyA inh: active; MLLE-PAM2 inh: -5; eIF4H FP inh: inconclusive; eIF4E 4G PPI: -12; PERK inh: 1

Results for C[N+]1(C)C2CCC1CC(OC(=O)c1ccco1)C2 (configuration not stated) ?
MLLE-PAM2 inh: -103; eIF4E 4G PPI: 0; PERK inh: 3.3*

Results for Nc1cncc(C(=O)O)c1 ?
PABP polyA inh: inactive; MLLE-PAM2 inh: 12; eIF4H FP inh: 53*!; eIF4E 4G PPI: -3; PERK inh: 2

How did C[n+]1c2ccccc2nc2ccc(NCCO)cc21 do in these assays?
PABP polyA inh: active; MLLE-PAM2 inh: 29; eIF4H FP inh: 46

What do the screens show for `CCCCn1c(O)c(C(C)=NCCc2c[nH]c3ccccc23)c(=O)[nH]c1=O`?
PABP polyA inh: active; MLLE-PAM2 inh: -1; eIF4H FP inh: 84*; eIF4E 4G PPI: 1; PERK inh: -1

What do the screens show for `COc1cc(C(C)=O)ccc1OC(=O)N(C)c1ccccc1`?
PABP polyA inh: inactive; MLLE-PAM2 inh: -2; eIF4H FP inh: 3

Results for Cc1ccc2c(c1)N(C(=O)CCC(=O)N1CCC3(CC1)OCCO3)CC(C)O2 (configuration not stated) ?
PABP polyA inh: inactive; MLLE-PAM2 inh: 1; eIF4H FP inh: -6

Results for CCOC(=O)c1cnc(SCc2ccc(Cl)c(Cl)c2)nc1N1CC1 ?
MLLE-PAM2 inh: 9

Results for CCC1CN2CCc3cc(OC)c(OC)cc3C2CC1CC1NCCc2c1[nH]c1ccc(O)cc21 (configuration not stated) ?
MLLE-PAM2 inh: -1

What do the screens show for `COc1ccccc1-n1c(O)c(/C=C2\C=Nc3ccccc32)c(=O)[nH]c1=O`?
PABP polyA inh: inconclusive; MLLE-PAM2 inh: -104; eIF4H FP inh: inconclusive

Results for COc1ccc(-n2c(O)c(C=NCCN(C)C)c(=O)[nH]c2=O)cc1 ?
PABP polyA inh: inactive; MLLE-PAM2 inh: -6; eIF4H FP inh: 5; eIF4E 4G PPI: 0; PERK inh: 2

How did Cc1cccc(N2CCc3c2nc2ccccc2c3N)c1 do in these assays?
PABP polyA inh: inactive; MLLE-PAM2 inh: -13; eIF4H FP inh: 8; eIF4E 4G PPI: 94*![fluorescence artefact?]; PERK inh: -1

How did C[C@@H]1CN([C@H](C)CO)C(=O)CCCn2cc(nn2)CO[C@H]1CN(C)C(=O)Oc1cccc2ccccc12 do in these assays?
MLLE-PAM2 inh: 7

What do the screens show for `CCOC(=O)COc1ccc(/C=C2\C(=O)NC(=S)N(c3ccc(OC)cc3)C2=O)cc1OC`?
PABP polyA inh: inactive; MLLE-PAM2 inh: 39*; eIF4H FP inh: -6

What do the screens show for `COC(=O)C1=C(c2cccc(OC)c2OC)C[C@@H]2CC[C@H]1N2C(=O)NCCS(C)=O` (some centres not stated)?
MLLE-PAM2 inh: 1

What do the screens show for `CCC(C)NC(=O)c1c(N)n(CCCOC)c2nc3ccccc3nc12` (configuration not stated)?
PABP polyA inh: active; MLLE-PAM2 inh: 8; eIF4H FP inh: 61*; eIF4E 4G PPI: 15; PERK inh: -2

Results for CN(C)c1ccc(C=C2C(=O)NC(=O)NC2=O)cc1[N+](=O)[O-] ?
PABP polyA inh: inactive; MLLE-PAM2 inh: 31; eIF4H FP inh: 2; eIF4E 4G PPI: -1; PERK inh: 1

Results for CN1CCC2(O)OCCCC2C1 (configuration not stated) ?
PABP polyA inh: inactive; MLLE-PAM2 inh: -5; eIF4H FP inh: 0; eIF4E 4G PPI: 7; PERK inh: 1

How did CN(C)c1ccc(C=C2C(=O)NC(=S)NC2=O)cc1[N+](=O)[O-] do in these assays?
PABP polyA inh: inactive; MLLE-PAM2 inh: 40*; eIF4H FP inh: 15; eIF4E 4G PPI: 7; PERK inh: 0

Results for CNc1ccc2nc3ccccc3[n+](C)c2c1 ?
PABP polyA inh: inconclusive; MLLE-PAM2 inh: 86*; eIF4H FP inh: inconclusive

Results for COc1ccc(N=Cc2c(O)n(Cc3ccccc3)c(=S)[nH]c2=O)c(OC)c1 ?
PABP polyA inh: inconclusive; MLLE-PAM2 inh: -34; eIF4H FP inh: inconclusive; eIF4E 4G PPI: 7; PERK inh: 1

Compound activity as filed in PubChem.
